# From PubChem BioAssay (NCI)
# About 79,000 compounds went through this panel and 15% of them were active in at least one assay; those are over-represented in the sample as a whole. A number with no mark means an inactive call. Calls of active or inactive are those of the source. Cut-off read from the data, not from the text of the source: active = growth inhibition above about 70%; inactive = the rest.
# Tests used:
# [1] = NCI Yeast Anticancer Drug Screen. Data for the rad52 strain (AID 147);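 note: 0% = growth of vehicle-treated control cultures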; details: S. cerevisiae rad52 mutant growth inhibition, stronger effect = higher value
# Outline: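 Measured: yeast growth inhibition. System: strain with a defined DNA damage repair alteration. Reference: vehicle-treated control cultures.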
# [2] = NCI Yeast Anticancer Drug Screen. Data for the wt1 strain (AID 149);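 note: 0% = growth of vehicle-treated wt1 cultures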; details: S. cerevisiae wt1 strain (SPY 50644) growth inhibition, stronger effect = higher value
# Outline: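 Using yeast strain wt1, compound-induced growth inhibition was determined against vehicle-treated cultures.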
# [3] = NCI Yeast Anticancer Drug Screen. Data for the rad50 strain (AID 155);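 note: 0% = growth of vehicle-only cultures of the same strain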; details: S. cerevisiae rad50 strain growth inhibition, stronger effect = higher value
# Outline: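 Relative growth inhibition (compound vs vehicle) was measured in yeast with a defined repair-gene alteration.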
# [4] = NCI Yeast Anticancer Drug Screen. Data for the mec2-1 strain (AID 157); details: S. cerevisiae mec2-1 strain, stronger effect = higher value
# Outline: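 Test agents were screened against the mec2-1 yeast strain, with defined DNA repair or cell cycle alteration. Growth was scored as inhibition against vehicle-only controls.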
# [5] = NCI Yeast Anticancer Drug Screen. Data for the rad14 strain (AID 159);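 note: 0% = growth of vehicle-treated control cultures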; details: S. cerevisiae rad14 strain growth inhibition, stronger effect = higher value
# Outline: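 Screen for anticancer potential: a yeast strain altered in DNA damage repair is grown with compound, and reduced growth is quantified against vehicle controls.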
# [6] = NCI Yeast Anticancer Drug Screen. Data for the sgs1 mgt1 strain (AID 161);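 note: 0% = growth of cultures given vehicle only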; details: S. cerevisiae sgs1 mgt1 strain, stronger effect = higher value
# Outline: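 Read-out: growth inhibition vs vehicle controls. Cells: mutant yeast strain deficient in DNA damage repair.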
# [7] = NCI Yeast Anticancer Drug Screen. Data for the CLN2oe strain (AID 163);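 note: 0% = growth of vehicle-only control cultures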; details: S. cerevisiae CLN2oe strain, stronger effect = higher value
# Outline: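 Here, growth inhibition in a cell-cycle-altered yeast strain after compound exposure was quantified against vehicle control growth.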
# [8] = NCI Yeast Anticancer Drug Screen. Data for the cln2 rad14 strain (AID 165);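 note: 0% = growth equal to vehicle treated cultures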; details: S. cerevisiae cln2 rad14 strain, stronger effect = higher value
# Outline: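 Growth of compound-exposed yeast (cln2 rad14 genotype) measured and expressed as inhibition relative to vehicle.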
# [9] = NCI Yeast Anticancer Drug Screen. Data for the bub3 strain (AID 167); details: S. cerevisiae bub3 mutant strain, stronger effect = higher value
# Outline: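 Screening used yeast with an engineered genetic alteration affecting cell cycle control. Compound-exposed cultures were compared with vehicle cultures, and reduced growth was taken as inhibition.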
# [10] = NCI Yeast Anticancer Drug Screen. Data for the wt2 strain (AID 169);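 note: 0% = growth of vehicle-treated yeast cultures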; details: S. cerevisiae wt2 strain growth inhibition, stronger effect = higher value
# Outline: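 Genetically defined yeast strains from a DNA-repair/cell-cycle panel were used. Compound-exposed yeast growth was measured, and the inhibition was calculated relative to vehicle treatment.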
# [11] = NCI Yeast Anticancer Drug Screen. Data for the mlh1 strain (AID 171);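 note: 0% = growth of vehicle-treated control cultures of the same strain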; details: S. cerevisiae mlh1 strain growth inhibition, stronger effect = higher value
# Outline: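 Here the genetically defined yeast mutant is grown with each compound, and the extent to which its growth falls below that of vehicle-exposed cells is reported.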
# [12] = NCI Yeast Anticancer Drug Screen. Data for the sgs1 strain (AID 173);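 note: 0% = growth of vehicle-only control cultures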; details: S. cerevisiae sgs1 mutant, stronger effect = higher value
# Outline: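 Relative growth inhibition, referenced to vehicle, was determined in a yeast strain with a defined alteration affecting DNA damage repair or cell cycle control after compound exposure.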
# [13] = NCI Yeast Anticancer Drug Screen. Data for the mlh1 rad18 strain (AID 175); details: S. cerevisiae mlh1 rad18 strain growth inhibition, stronger effect = higher value
# Outline: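 In this whole-cell yeast screen, a strain with altered DNA damage repair is challenged with compound, and its growth is measured against matched vehicle-treated controls.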
# [14] = NCI Yeast Anticancer Drug Screen. Data for the rad18 strain (AID 177); details: S. cerevisiae rad18 mutant growth inhibition, stronger effect = higher value
# Outline: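 Screen uses a yeast strain with a defined lesion in DNA damage repair; compound effect is read as loss of growth compared to untreated vehicle cultures.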
# [15] = NCI Yeast Anticancer Drug Screen. Data for the rad50EPP+ strain (AID 151);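 note: 0% = growth of vehicle-treated control cultures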; details: S. cerevisiae rad50 mutant strain, stronger effect = higher value
# Outline: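 One strain with a rad50 alteration (rad50EPP+) was compound-treated, its growth then compared to that of vehicle controls.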
# [16] = NCI Yeast Anticancer Drug Screen. Data for the mgt1 strain (AID 153); details: S. cerevisiae mgt1 mutant growth inhibition, stronger effect = higher value
# Outline: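 After exposure of the mgt1 yeast mutant to compound, growth was measured and reported as inhibition compared with vehicle controls.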
# [17] = at 5.0 µM (retest, dose inferred, filed as 0.5)
# [18] = at 50.0 µM (retest, dose inferred, filed as 5.0)
smiles,measurement,setting,value
CCOC(=O)C(NC(=O)CC)(N1CCN(c2cc3c(cc2F)c(=O)c(C(=O)O)cn3C2CC2)CC1)C(F)(F)F (stereo not given),growth inhibition,[1]; at 1.2 µM,0%
same,growth inhibition,[1]; at 3.7 µM,3%
same,growth inhibition,[1]; at 11.0 µM,44%
same,growth inhibition,[1]; at 33.0 µM,91% (active)
same,growth inhibition,[1]; at 100.0 µM,97% (active)
same,growth inhibition,[2]; at 1.2 µM,-2%
same,growth inhibition,[2]; at 3.7 µM,1%
same,growth inhibition,[2]; at 11.0 µM,0%
same,growth inhibition,[2]; at 33.0 µM,14%
same,growth inhibition,[2]; at 100.0 µM,66%
same,growth inhibition,[3]; at 1.2 µM,0%
same,growth inhibition,[3]; at 3.7 µM,5%
same,growth inhibition,[3]; [17],-10%
same,growth inhibition,[3]; at 11.0 µM,47%
same,growth inhibition,[3]; at 33.0 µM,90% (active)
same,growth inhibition,[3]; [18],61%
same,growth inhibition,[3]; at 50.0 µM,91.5% (active)
same,growth inhibition,[3]; at 100.0 µM,97% (active)
same,growth inhibition,[4]; at 1.2 µM,-1%
same,growth inhibition,[4]; at 3.7 µM,-5%
same,growth inhibition,[4]; [17],0%
same,growth inhibition,[4]; at 11.0 µM,1%
same,growth inhibition,[4]; at 33.0 µM,47%
same,growth inhibition,[4]; [18],6%
same,growth inhibition,[4]; at 50.0 µM,84.1% (active)
same,growth inhibition,[4]; at 100.0 µM,96% (active)
same,growth inhibition,[5]; at 1.2 µM,0%
same,growth inhibition,[5]; at 3.7 µM,2%
same,growth inhibition,[5]; at 11.0 µM,6%
same,growth inhibition,[5]; at 33.0 µM,29%
same,growth inhibition,[5]; at 100.0 µM,91% (active)
same,growth inhibition,[6]; [17],-2%
same,growth inhibition,[6]; [18],15%
same,growth inhibition,[6]; at 50.0 µM,28.6%
same,growth inhibition,[7]; at 1.2 µM,1%
same,growth inhibition,[7]; at 3.7 µM,3%
same,growth inhibition,[7]; at 11.0 µM,-3%
same,growth inhibition,[7]; at 33.0 µM,21%
same,growth inhibition,[7]; at 100.0 µM,86% (active)
same,growth inhibition,[8]; [17],1%
same,growth inhibition,[8]; [18],-1%
same,growth inhibition,[8]; at 50.0 µM,45.6%
same,growth inhibition,[9]; at 1.2 µM,-40%
same,growth inhibition,[9]; at 3.7 µM,0%
same,growth inhibition,[9]; [17],-14%
same,growth inhibition,[9]; at 11.0 µM,0%
same,growth inhibition,[9]; at 33.0 µM,18%
same,growth inhibition,[9]; [18],2%
same,growth inhibition,[9]; at 50.0 µM,79.1% (active)
same,growth inhibition,[9]; at 100.0 µM,91% (active)
same,growth inhibition,[10]; at 1.2 µM,-1%
same,growth inhibition,[10]; at 3.7 µM,-4%
same,growth inhibition,[10]; at 11.0 µM,-2%
same,growth inhibition,[10]; at 33.0 µM,10%
same,growth inhibition,[10]; at 100.0 µM,84% (active)
same,growth inhibition,[11]; at 1.2 µM,-1%
same,growth inhibition,[11]; at 3.7 µM,0%
same,growth inhibition,[11]; at 11.0 µM,0%
same,growth inhibition,[11]; at 33.0 µM,16%
same,growth inhibition,[11]; at 100.0 µM,85% (active)
same,growth inhibition,[12]; at 1.2 µM,0%
same,growth inhibition,[12]; at 3.7 µM,1%
same,growth inhibition,[12]; at 11.0 µM,4%
same,growth inhibition,[12]; at 33.0 µM,28%
same,growth inhibition,[12]; at 100.0 µM,88% (active)
same,growth inhibition,[13]; [17],-3%
same,growth inhibition,[13]; [18],21%
same,growth inhibition,[13]; at 50.0 µM,74.5% (active)
same,growth inhibition,[14]; at 1.2 µM,-2%
same,growth inhibition,[14]; at 3.7 µM,-2%
same,growth inhibition,[14]; at 11.0 µM,0%
same,growth inhibition,[14]; at 33.0 µM,23%
same,growth inhibition,[14]; at 100.0 µM,91% (active)
NC(N)=NCCCS(=O)(=O)Nc1ccc(Nc2c3ccccc3nc3cc([N+](=O)[O-])ccc23)cc1,growth inhibition,[1]; at 1.2 µM,-26%
same,growth inhibition,[1]; at 3.7 µM,8%
same,growth inhibition,[1]; at 11.0 µM,36%
same,growth inhibition,[1]; at 33.0 µM,79% (active)
same,growth inhibition,[1]; at 100.0 µM,91% (active)
same,growth inhibition,[15]; at 1.2 µM,-21%
same,growth inhibition,[15]; at 3.7 µM,-11%
same,growth inhibition,[15]; at 11.0 µM,17%
same,growth inhibition,[15]; at 33.0 µM,44%
same,growth inhibition,[15]; at 100.0 µM,68%
same,growth inhibition,[16]; at 1.2 µM,-24%
same,growth inhibition,[16]; at 3.7 µM,-29%
same,growth inhibition,[16]; at 11.0 µM,-10%
same,growth inhibition,[16]; at 33.0 µM,18%
same,growth inhibition,[16]; at 100.0 µM,65%
same,growth inhibition,[3]; at 1.2 µM,-4%
same,growth inhibition,[3]; at 3.7 µM,-4%
same,growth inhibition,[3]; [17],23%
same,growth inhibition,[3]; at 11.0 µM,44%
same,growth inhibition,[3]; at 33.0 µM,83% (active)
same,growth inhibition,[3]; [18],88% (active)
same,growth inhibition,[3]; at 50.0 µM,72.9% (active)
same,growth inhibition,[3]; at 100.0 µM,89% (active)
same,growth inhibition,[4]; at 1.2 µM,-37%
same,growth inhibition,[4]; at 3.7 µM,-32%
same,growth inhibition,[4]; [17],-22%
same,growth inhibition,[4]; at 11.0 µM,-26%
same,growth inhibition,[4]; at 33.0 µM,11%
same,growth inhibition,[4]; [18],74% (active)
same,growth inhibition,[4]; at 50.0 µM,60%
same,growth inhibition,[4]; at 100.0 µM,70% (active)
same,growth inhibition,[6]; [17],20%
same,growth inhibition,[6]; [18],83% (active)
same,growth inhibition,[6]; at 50.0 µM,63.1%
same,growth inhibition,[7]; at 1.2 µM,-65%
same,growth inhibition,[7]; at 3.7 µM,-47%
same,growth inhibition,[7]; at 11.0 µM,-51%
same,growth inhibition,[7]; at 33.0 µM,-11%
same,growth inhibition,[7]; at 100.0 µM,49%
same,growth inhibition,[8]; [17],-18%
same,growth inhibition,[8]; [18],66%
same,growth inhibition,[8]; at 50.0 µM,47.4%
same,growth inhibition,[9]; at 1.2 µM,0%
same,growth inhibition,[9]; at 3.7 µM,0%
same,growth inhibition,[9]; [17],11%
same,growth inhibition,[9]; at 11.0 µM,-10%
same,growth inhibition,[9]; at 33.0 µM,3%
same,growth inhibition,[9]; [18],70% (active)
same,growth inhibition,[9]; at 50.0 µM,57.8%
same,growth inhibition,[9]; at 100.0 µM,74% (active)
same,growth inhibition,[10]; at 1.2 µM,-49%
same,growth inhibition,[10]; at 3.7 µM,-58%
same,growth inhibition,[10]; at 11.0 µM,-77%
same,growth inhibition,[10]; at 33.0 µM,23%
same,growth inhibition,[10]; at 100.0 µM,50%
same,growth inhibition,[11]; at 1.2 µM,-20%
same,growth inhibition,[11]; at 3.7 µM,-10%
same,growth inhibition,[11]; at 11.0 µM,3%
same,growth inhibition,[11]; at 33.0 µM,32%
same,growth inhibition,[11]; at 100.0 µM,81% (active)
same,growth inhibition,[12]; at 1.2 µM,29%
same,growth inhibition,[12]; at 3.7 µM,1%
same,growth inhibition,[12]; at 11.0 µM,-13%
same,growth inhibition,[12]; at 33.0 µM,23%
same,growth inhibition,[12]; at 100.0 µM,69%
same,growth inhibition,[13]; [17],-8%
same,growth inhibition,[13]; [18],83% (active)
same,growth inhibition,[14]; at 1.2 µM,-28%
same,growth inhibition,[14]; at 3.7 µM,-39%
same,growth inhibition,[14]; at 11.0 µM,-41%
same,growth inhibition,[14]; at 33.0 µM,-13%
same,growth inhibition,[14]; at 100.0 µM,74% (active)
